Values joined by “and” are separate entries in the source; they are usually repeats but may differ in a detail not shown here. Identical values can stand only once. Out of some 2,200 compounds screened, about 1,200 (55%) were called active. The set was probably picked from earlier hits. The list shows a part of the results. Values without a mark were called inactive. No cut-off is given here; in the data, nearly all actives have IC50 up to about 92 µM.

We go through 79 compounds from PubChem BioAssay AID2501 (Southern Research Specialized Biocontainment Screening …, 2010).

This assay can be described thus: counter assay for TAg ATPase ADP read-out – biochemical, ADP-Hunter, fluorescence, counter-screen (AID 2501).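 For inhibition: 0% = enzyme with vehicle and 100% = reference inhibitor wells; higher means more inhibition.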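 Note: purified T antigen ATPase.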 The conditions noted are these: series mostly up to 100 µM; inhibition: at the top concentration. For orientation: Counterscreens check selectivity or assay interference.
As to `O=C(O)c1cccc(S(=O)(=O)Nc2ccc3oc(=O)sc3c2)c1`, the inhibition – broadly, the drop in the measured response relative to a control, in per cent – was 24.3%. As to `O=C(NNC(=O)c1ccccc1O)c1ccc(-c2ccc([N+](=O)[O-])cc2)o1`, the “inhibition” value is 7.79%. Regarding `CC(=O)Nc1ccc(N2CCCCC2)cc1`, the IC50 was 12.1 µM (active). On to `CN(C)c1ccc(NC(=O)COC(=O)CCC(=O)c2ccc(F)cc2)cc1`, for which the 50% inhibitory concentration (IC50) was 4.64 µM (active). The same measure, in the same setting: with `COc1cc(/C=N/NC(=O)c2nc(C)cc(C)n2)ccc1O` the figure was 2.74 µM (active). `CCNc1ccc(N=Nc2c(C)n(C)n(-c3ccccc3)c2=O)cc1`: the IC50 is 3.42 µM (active). `O=C(COc1cccc2cccnc12)N/N=C/c1ccc(O)cc1`: the IC50 was 73.5 µM (active). With `CSc1nc(O)c(C(c2ccc(OC(C)C)cc2)c2c(O)nc(SC)[nH]c2=O)c(=O)[nH]1`, the “inhibition” value was -0.04%.

Consider `CC(c1ccncn1)N(C)Cc1nc(Cc2ccccc2F)no1` (centres undefined), for which the “inhibition” value is -33.4%. Same read-out and setting: the value for `O=C(CC(Sc1ccc(Br)cc1)C(=O)O)c1ccc(Br)cc1` (centres undefined) was 28.3%.

As to `CC(=O)NCCc1c[nH]c2ccc(O)cc12`, the IC50 is 7 µM (active). Same read-out and setting: with `COc1cccc(C(=O)Nc2ccc3c(c2)n(C)c(=O)n3C)c1` the figure was 12.6 µM (active).

On to `O=C(CC(=O)N/N=C/c1ccc(O)cc1)N/N=C/c1ccc(O)cc1`, for which the half-inhibitory concentration (IC50) is 1.98 µM (active). Same read-out and setting: with `CN(C)c1ccc(NC(=S)NCC2CCCO2)cc1` (centres undefined) the figure was 7.16 µM (active). Take `Cc1cc(OCC(=O)N(C)c2ccccc2)cc2c1C(=O)CC(C)(C)O2`: the “inhibition” value is -23.8%. Turning to `CCOC(=O)c1[nH]nc(-c2cc(CC)c(O)cc2O)c1-c1cscn1`, the IC50 is 7.84 µM (active). Still for that read-out and setting: with `COc1ccc(/C=C(/C#N)C(=O)Nc2ccc(O)cc2)cc1C(=O)O` the figure was 2.62 µM (active). As for `Cc1c(Br)c(=O)oc2c(Br)c(O)c(O)cc12`, the IC50 was 25.2 µM (active). Turning to `CNC(=S)N1CCN(c2ccc(OC)cc2)CC1`, the IC50 is 8.87 µM (active). On to `CS(=O)(=O)c1ccc(NC(=O)CCN2C(=O)C3CCCCC3C2=O)cc1` (centres undefined), for which the “inhibition” value was -26.7%. Consider `N#CC1=C(N)n2c(s/c(=C\c3ccco3)c2=O)=C(C#N)C1c1ccco1` (centres undefined), for which the “inhibition” value was 5.17%. On to `COc1ccc(CCN(C)Cc2nc(Cc3ccc(OC)c(OC)c3)no2)cc1OC`, for which the “inhibition” value was -9.84%. `Nc1nc(-c2ccco2)cs1`: the IC50 was 10.8 µM (active).

Take `O=C(CCc1nnc(C2(c3ccc(Cl)cc3)CCC2)o1)N1CCCC(O)C1` (centres undefined): the “inhibition” value was 14.3%. As for `CCn1cc(CN2CCC(n3nccc3NC(=O)c3ccccc3OC)CC2)cn1`, the “inhibition” value was 10.8%.

For `COc1cc(SC#N)ccc1N=Cc1c(C)[nH]n(-c2ccc(C)cc2)c1=O`, the “inhibition” value was 6.95%. In the case of `Cc1coc2c(O)cc3c(c12)OC1(N2CCCCC2)C(=O)NCCCC31` (centres undefined), the “inhibition” value was -156%. With `CCOC(=O)c1c(NC(C)=O)sc2c(O)c(Br)cc(Br)c12`, the IC50 was 28.4 µM (active). `COc1ccc(NS(=O)(=O)c2ccc(NS(=O)(=O)c3ccc(SC)cc3)cc2)c(OC)c1`: the “inhibition” value was 7.44%.

Take `CCOC(=O)C1=C(O)/C(=C/c2cccc(OC)c2O)N=C1C`: the IC50 was 7.3 µM (active). Turning to `CCc1cc(C(=O)N/N=C/c2ccc(O)cc2)c2ccccc2n1`, the IC50 is 2.69 µM (active). Still for that read-out and setting: the value for `O=C(N/N=C(\c1ccccc1)c1cccnc1)c1cc(O)ccc1O` was 3.71 µM (active). Same read-out and setting: with `CN(C)c1ccc(NC(=O)CN2CCN(c3ccc(F)cc3)CC2)cc1` the figure was 2.66 µM (active). Still for that read-out and setting: with `CN(C)c1ccc(CNc2ccc3c(c2)ncn3C)cc1` the figure was 13.5 µM (active). As to `CC/C(=N\NC(=O)CCC(=O)NCc1ccccc1)c1ccc(O)cc1`, the IC50 is 9.43 µM (active). For `COc1cc(C(C)=O)ccc1OCC(O)Cn1nc(C)c(C(C)=O)c1C` (centres undefined), the IC50 is 49.1 µM (active).

With `CC(C)CCn1c(=O)c2ccccc2n2c(=S)[nH]nc12`, the IC50 was 10.9 µM (active). Regarding `CNc1ccc(/C=C(\C#N)C(=O)Nc2ccccn2)cc1[N+](=O)[O-]`, the “inhibition” value is 9.32%.

For `COc1ccc(C(=O)N/N=C/c2ccc(OC)c(CN3CCc4cc(OC)c(OC)cc4C3C)c2)cc1` (centres undefined), the “inhibition” value is 7.43%. For `C=CCN(c1ccc(C(=O)Nc2cccc([N+](=O)[O-])c2)cc1)S(C)(=O)=O`, the “inhibition” value is -6.02%. As for `COc1ccc(CNS(=O)(=O)c2ccc3c(c2)N(C)CCO3)cc1`, the “inhibition” value is -38.9%. Regarding `O=C1NN(c2ccccc2)C(=O)/C1=C\c1coc2ccc(O)cc2c1=O`, the IC50 is 10.7 µM (active). As to `O=C(CCN1C(=O)/C(=C/c2ccco2)SC1=S)Nc1ccc(C(=O)O)c(O)c1`, the “inhibition” value is -14.7%. As for `Nc1ncc(N=Nc2cc(C(=O)O)ccc2Cl)s1`, the concentration for half-maximal inhibition (IC50) is 12.4 µM (active).

In the case of `O=C(NC(=S)Nc1ccc(O)cc1)c1cncc(Br)c1`, the IC50 was 3.94 µM (active). For `Cc1ccc(NC(NC(=O)Cc2ccccc2)C(Cl)(Cl)Cl)cc1` (centres undefined), the “inhibition” value was -24.6%. For `O=C1NC(=NCc2ccccc2)S/C1=C/c1ccc(O)cc1`, the half-inhibitory concentration (IC50) is 8.9 µM (active). Same read-out and setting: with `CNC(=S)Nc1ccc(Nc2ccccc2)cc1` the figure was 4.39 µM (active); with `CCOc1ccc(/C=N/n2nnnc2N)cc1O`, 3.62 µM (active). As to `CCS(=O)(=O)c1ncc(Cl)c(C(=O)Nc2ccc(S(=O)(=O)N3CCCC(C)C3)cc2)n1` (centres undefined), the “inhibition” value was -5.26%. `Cc1nc(SCC(=O)N2CCOCC2)c2ccsc2n1`: the “inhibition” value is -16.8%.

As to `Oc1ccc(/C=N/Nc2ncnc3c2ncn3Cc2ccccc2)cc1O`, the IC50 is 10.1 µM (active). The same measure, in the same setting: the value for `COC(=O)/C=C/C(=O)Nc1ccc(O)c(Cl)c1` was 6.19 µM (active). Still for that read-out and setting: with `CCOc1cc(/C=C2/N=C(C)C(C(=O)OC)=C2O)ccc1O` the figure was 3.91 µM (active). As to `Cc1ccc(C(=O)Oc2oc(-c3ccccc3)nc2C=Nc2ccc(N(C)C)cc2)cc1`, the “inhibition” value is -6.78%. In the case of `CN(C)Cc1cc(O)c(CN(C)C)cc1O`, the “inhibition” value was -314%. `Cc1ccc(-n2c(-c3cc(-c4ccco4)[nH]n3)n[nH]c2=S)c(Br)c1`: the “inhibition” value was 27.1%. Take `O=C1c2ccccc2NC2(CCCCC2)N1c1ccc(O)cc1`: the IC50 is 5.01 µM (active).

For `COc1cc(CNc2ccc3c(c2)OCCO3)ccc1OCC(N)=O`, the IC50 (usually the concentration at which inhibition is half-maximal) is 3.27 µM (active).

For `N#C/C(=C\c1ccccc1OCc1ccc(C(=O)O)cc1)C(=O)Nc1ccc(O)cc1`, the IC50 is 5.71 µM (active).

As to `CCN(CC)CCCN(C(=O)c1cccs1)c1nc(-c2ccc(OC)cc2)cs1`, the “inhibition” value is -6.38%. Consider `COc1ccc(C2=CC3=C(Br)C(=O)C(C)(OC(=O)c4cccs4)C(=O)C3=CO2)cc1` (centres undefined), for which the “inhibition” value is 20.1%. Turning to `COc1ccc(-n2c(SCC(=O)Nc3ccc(Cl)cc3)nc(O)c(Cc3ccccc3)c2=O)cc1`, the “inhibition” value was -18.5%. On the same count and under the same terms, with `CC(=O)c1cccc(NC(=O)N2CCCC2C(=O)NCc2ccccc2)c1` (centres undefined) the figure was -22.4%; with `O=S(=O)(c1cccs1)N1CN(CC2CCCO2)c2nc3ccccc3nc21` (centres undefined), 12.7%; with `COC(=O)c1sc2nc(-c3ccco3)ccc2c1N`, 22.9%.

For the compound `O=C1SC(SCc2ccccc2)=N/C1=C\c1ccco1`, the “inhibition” value was -6.58%. The same measure, in the same setting: with `Cc1ccc2nsnc2c1NS(=O)(=O)c1c(C)ccc2nsnc12` the figure was -23.3%; with `Cc1cccc(-c2ncc(CN3CCCC(CO)(Cc4ccccc4C)C3)cn2)c1` (centres undefined), 10.8%; with `CCOC(=O)c1c(C)[nH]c(C(=O)OCC(=O)Nc2cc(Cl)ccc2OC)c1C`, -25.2%. Regarding `COc1ccc(OC)c(CCNC(=O)Cn2sc3nc(C)cc(C)c3c2=O)c1`, the “inhibition” value was 11.8%. Consider `Cc1c(-c2ccccc2)oc2c(C(=O)OCC(=O)Nc3ccc(C(N)=O)cc3)cccc2c1=O`, for which the “inhibition” value was -31.3%. For the compound `COC(=O)/C=C1/N/C(=N\c2nc(C)cc(C)n2)N(c2ccc(Cl)cc2)C1=O`, the “inhibition” value was -16.3%.

On to `COc1cccc2sc(Nc3nnc(-c4cccs4)o3)nc12`, for which the “inhibition” value was 3.33%. Consider `Cc1ccc(NC(=O)CN2C(=O)N/C(=C/c3cc(C)n(-c4ccc(C(=O)O)cc4)c3C)C2=O)cc1`, for which the “inhibition” value is -3.73%. For the compound `O=C(/C=C/c1ccc(O)c(O)c1)O[C@@H]1C[C@](O)(C(=O)O)C[C@@H](O)[C@H]1O`, the 50% inhibitory concentration (IC50) was 4.26 µM (active) and 8.41 µM (active). With `CN(C)c1ccc(C(=O)c2ccc(N(C)C)c(N)c2)cc1N`, the IC50 was 4.76 µM (active). Still for that read-out and setting: the value for `Cc1nn(-c2ccccc2)c2[nH]c(=O)c(CNc3ccc(N4CCOCC4)cc3)cc12` was 3.77 µM (active). With `Cc1cc(/C=C(\C#N)C(=O)NC2CCCCCC2)c(C)n1C`, the “inhibition” value is -11.6%.
